According to PMC5540273 (PLoS ONE, 2017):

Tests used:
Details in all cases: concentration: 1 μM, replicates: in singlicate; n = 1
RIOK1 = system: RIOK1
RIOK2 = system: RIOK2
RIOK3 = system: RIOK3
RIPK1 = system: RIPK1
RIPK2 = system: RIPK2
RIPK4 = system: RIPK4
RIPK5 = system: RIPK5
ROCK1 = system: ROCK1
ROCK2 = system: ROCK2
ROS1 = system: ROS1
[1] = system: RPS6KA4(Kin.Dom.1-N-terminal)
[2] = system: RPS6KA4(Kin.Dom.2-C-terminal)
[3] = system: RPS6KA5(Kin.Dom.1-N-terminal)
[4] = system: RPS6KA5(Kin.Dom.2-C-terminal)
[5] = system: T1, RSK1(Kin.Dom.1-N-terminal)
T1 construct: gene RPS6KA1

[6] = system: T2, RSK1(Kin.Dom.2-C-terminal)
T2 construct: gene RPS6KA1

[7] = system: T3, RSK2(Kin.Dom.1-N-terminal)
T3 construct: gene RPS6KA3

[8] = system: T4, RSK2(Kin.Dom.2-C-terminal)
T4 construct: gene RPS6KA3

[9] = system: T5, RSK3(Kin.Dom.1-N-terminal)
T5 construct: gene RPS6KA2

[10] = system: T6, RSK3(Kin.Dom.2-C-terminal)
T6 construct: gene RPS6KA2
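Note: KINOMEscan kinase panel screen.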

## CN1CCN(Cc2cccc(-c3ccc4c(Nc5ccc(Oc6ccccc6)cc5)ccnc4c3)c2)CC1 [GW578342]
RIOK1
  %Inh: 21%
RIOK2
  %Inh: 0%
RIOK3
  %Inh: 32%
RIPK1
  %Inh: 0%
RIPK2
  %Inh: 98.6%
RIPK4
  %Inh: 0%
RIPK5
  %Inh: 0%
ROCK1
  %Inh: 25%
ROCK2
  %Inh: 20%
ROS1
  %Inh: 0%
[1]
  %Inh: 0%
[2]
  %Inh: 0%
[3]
  %Inh: 0%
[4]
  %Inh: 21%
[5]
  %Inh: 26%
[6]
  %Inh: 99.1%
[7]
  %Inh: 0%
[8]
  %Inh: 15%
[9]
  %Inh: 0%
[10]
  %Inh: 7%

## C[C@@H]1CC[C@@H](C(=O)Nc2ccccc2)CN1c1cc(-c2ccc3c(N)n[nH]c3c2)nc(N)n1 [GSK2286062]
RIOK1
  %Inh: 48%
RIOK2
  %Inh: 52%
RIOK3
  %Inh: 20%
RIPK1
  %Inh: 31%
RIPK2
  %Inh: 0%
RIPK4
  %Inh: 0%
RIPK5
  %Inh: 0%
ROCK1
  %Inh: 14%
ROCK2
  %Inh: 35%
ROS1
  %Inh: 14%
[1]
  %Inh: 4%
[2]
  %Inh: 0%
[3]
  %Inh: 6%
[4]
  %Inh: 2%
[5]
  %Inh: 14%
[6]
  %Inh: 3%
[7]
  %Inh: 7%
[8]
  %Inh: 19%
[9]
  %Inh: 2%
[10]
  %Inh: 24%

## O=C(Nc1cccc(Oc2ccc3nc(NC(=O)C4CC4)cn3n2)c1)c1ccccc1C(F)(F)F
RIOK1
  %Inh: 64%
RIOK2
  %Inh: 0%
RIOK3
  %Inh: 76%
RIPK1
  %Inh: 15%
RIPK2
  %Inh: 11%
RIPK4
  %Inh: 0%
RIPK5
  %Inh: 0%
ROCK1
  %Inh: 0%
ROCK2
  %Inh: 0%
ROS1
  %Inh: 0%
[1]
  %Inh: 35%
[2]
  %Inh: 0%
[3]
  %Inh: 0%
[4]
  %Inh: 17%
[5]
  %Inh: 6%
[6]
  %Inh: 0%
[7]
  %Inh: 0%
[8]
  %Inh: 55%
[9]
  %Inh: 6%
[10]
  %Inh: 0%

## O=c1[nH]cc(-c2ccc(N3CCOCC3)cc2)c2sc(-c3cn[nH]c3)cc12 [GSK2276055]
RIOK1
  %Inh: 37%
RIOK2
  %Inh: 76%
RIOK3
  %Inh: 25%
RIPK1
  %Inh: 18%
RIPK2
  %Inh: 0%
RIPK4
  %Inh: 12%
RIPK5
  %Inh: 10%
ROCK1
  %Inh: 0%
ROCK2
  %Inh: 0%
ROS1
  %Inh: 0%
[1]
  %Inh: 2%
[2]
  %Inh: 0%
[3]
  %Inh: 0%
[4]
  %Inh: 28%
[5]
  %Inh: 29%
[6]
  %Inh: 24%
[7]
  %Inh: 23%
[8]
  %Inh: 7%
[9]
  %Inh: 14%
[10]
  %Inh: 22%

## COc1cc(Nc2nccc(-c3c(-c4cccc(NC(=O)c5c(F)cccc5F)c4)nn4ncccc34)n2)cc(OC)c1OC [GSK327238]
RIOK1
  %Inh: 20%
RIOK2
  %Inh: 5%
RIOK3
  %Inh: 24%
RIPK1
  %Inh: 16%
RIPK2
  %Inh: 99.4%
RIPK4
  %Inh: 4%
RIPK5
  %Inh: 0%
ROCK1
  %Inh: 12%
ROCK2
  %Inh: 14%
ROS1
  %Inh: 75%
[1]
  %Inh: 55%
[2]
  %Inh: 0%
[3]
  %Inh: 43%
[4]
  %Inh: 3%
[5]
  %Inh: 97.3%
[6]
  %Inh: 25%
[7]
  %Inh: 84%
[8]
  %Inh: 0%
[9]
  %Inh: 96.8%
[10]
  %Inh: 0%

## CCc1ccc(-c2ccc3c(c2)-c2c(cnn2C)S(=O)(=O)N3C)cc1
RIOK1
  %Inh: 0%
RIOK2
  %Inh: 12%
RIOK3
  %Inh: 0%
RIPK1
  %Inh: 0%
RIPK2
  %Inh: 0%
RIPK4
  %Inh: 9%
RIPK5
  %Inh: 26%
ROCK1
  %Inh: 0%
ROCK2
  %Inh: 0%
ROS1
  %Inh: 3%
[1]
  %Inh: 5%
[2]
  %Inh: 0%
[3]
  %Inh: 7%
[4]
  %Inh: 0%
[5]
  %Inh: 10%
[6]
  %Inh: 0%
[7]
  %Inh: 0%
[8]
  %Inh: 29%
[9]
  %Inh: 17%
[10]
  %Inh: 13%

## Cl.Cl.NCC(NC(=O)c1cc(-c2ccccc2)c(-c2ccnc3[nH]ccc23)s1)c1ccccc1 (stereo not shown) [GSK1321561]
RIOK1
  %Inh: 69%
RIOK2
  %Inh: 45%
RIOK3
  %Inh: 88%
RIPK1
  %Inh: 24%
RIPK2
  %Inh: 24%
RIPK4
  %Inh: 0%
RIPK5
  %Inh: 0%
ROCK1
  %Inh: 99.8%
ROCK2
  %Inh: 98.9%
ROS1
  %Inh: 19%
[1]
  %Inh: 24%
[2]
  %Inh: 0%
[3]
  %Inh: 4%
[4]
  %Inh: 0%
[5]
  %Inh: 0%
[6]
  %Inh: 62%
[7]
  %Inh: 14%
[8]
  %Inh: 61%
[9]
  %Inh: 0%
[10]
  %Inh: 0%

## COc1cc(Nc2nccc(N3CCC(NC(=O)Nc4cccc(C(C)=O)c4)C3)n2)cc(OC)c1OC (stereo not shown) [GSK1379753]
RIOK1
  %Inh: 73%
RIOK2
  %Inh: 0%
RIOK3
  %Inh: 65%
RIPK1
  %Inh: 9%
RIPK2
  %Inh: 22%
RIPK4
  %Inh: 48%
RIPK5
  %Inh: 0%
ROCK1
  %Inh: 25%
ROCK2
  %Inh: 7%
ROS1
  %Inh: 30%
[1]
  %Inh: 7%
[2]
  %Inh: 0%
[3]
  %Inh: 9%
[4]
  %Inh: 6%
[5]
  %Inh: 15%
[6]
  %Inh: 5%
[7]
  %Inh: 10%
[8]
  %Inh: 67%
[9]
  %Inh: 17%
[10]
  %Inh: 0%
